Assay outcomes from PubChem BioAssay.
ELG1 repair inh = inhibitors of ELG1-dependent DNA repair in HEK293T cells; HEK293T ELG1-luciferase reporter, luminescence, 16 h; DNA damage induced by 5-fluorouridine; Potency, µM (doses to about 46.1 µM), for inactives: at the top dose activity change, negative = inhibition, usual class: inhibitors; hit rate 2.3% among 330,000; AID 504467; also: nearly all actives have a fitted effect of over 55% in size
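Cells (2,000 per well) received 5-fluorouridine plus test compound or DMSO and were incubated 16 hr at 37 °C, 5% CO2. Luciferase activity was read by luminescence 30 min after ONE-Glo addition; signal suppression marked inhibition of damage-induced ELG1 function.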
DT40 TDP1 no CPT = qHTS for Inhibitors of human tyrosyl-DNA phosphodiesterase 1 (TDP1): qHTS in cells in absence of CPT. hit rate 15% among 420,000. Potency, µM (highest dose often 46.2 µM), inactives show at the top dose activity change, negative = growth inhibition, hits mostly inhibitors. DT40 Tdp1-/- hTDP1 cells, no CPT, ATP luminescence, 48 h; also: nearly all actives have a fitted effect of over 55% in size
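Readout: luminescence from CellTiter-Glo after 30 min in the dark at RT. Cells: DT40 Tdp1-/- with stable hTDP1, 400/well. Exposure: compounds alone, ≥48 hr, 37 °C.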
Gal4-VP16 FLuc = inhibits Gal4-VP16 luciferase reporter, ROR gamma counter-screen; Potency, µM (highest dose often 53.6 µM), without a hit: at the top dose activity, negative = inhibition, actives largely listed as inhibitors; hit rate 3.5% among 310,000; Drosophila S2 Gal4-VP16 UAS-luciferase, luminescence, 20 h; AID 2546;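 also: Gal4-VP16 expression switched on by copper sulfate through the metallothionein promoter; nearly all actives have a fitted effect of over 50% in size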
12-LOX inh = ALOX12 (human) lipoxygenase inhibition; purified 12hLO, xylenol orange hydroperoxide absorbance; Potency, µM (highest dose often 108 µM), without a hit: top-dose activity change, negative = inhibition, actives largely listed as inhibitors; hit rate 1.1% among 580,000; P18054; AID 1671190
Target sequence (P18054 whole entry, looked up): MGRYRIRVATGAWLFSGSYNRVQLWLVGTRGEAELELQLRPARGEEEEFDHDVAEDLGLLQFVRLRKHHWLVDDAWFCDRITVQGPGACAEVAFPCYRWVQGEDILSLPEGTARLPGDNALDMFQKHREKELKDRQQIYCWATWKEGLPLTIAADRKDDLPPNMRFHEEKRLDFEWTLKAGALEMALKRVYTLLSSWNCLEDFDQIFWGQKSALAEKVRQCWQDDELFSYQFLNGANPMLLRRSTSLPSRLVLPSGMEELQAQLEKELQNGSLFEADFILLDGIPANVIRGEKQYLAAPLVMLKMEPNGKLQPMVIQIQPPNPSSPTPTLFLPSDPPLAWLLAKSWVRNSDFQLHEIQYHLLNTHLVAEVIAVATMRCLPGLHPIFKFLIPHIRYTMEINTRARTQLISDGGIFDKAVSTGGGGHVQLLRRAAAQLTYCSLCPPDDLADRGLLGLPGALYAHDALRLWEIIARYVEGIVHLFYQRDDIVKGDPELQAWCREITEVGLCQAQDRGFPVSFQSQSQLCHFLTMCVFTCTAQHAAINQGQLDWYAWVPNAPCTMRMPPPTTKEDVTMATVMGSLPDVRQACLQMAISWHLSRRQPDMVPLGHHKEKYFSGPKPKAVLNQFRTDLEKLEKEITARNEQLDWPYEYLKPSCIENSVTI
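Purified human 12hLO (150 nM final) in 25 mM Hepes, 0.01% Triton X-100, pH 7.0 was preincubated 15 min at room temperature with compound. Then 40 uM arachidonic acid was added, 30 min. Hydroperoxide was read by Fe-XO absorbance ratio 573/405 nm.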
DT40 TDP1 CPT = growth inhibition of DT40 Tdp1-/-;hTDP1 cells with camptothecin (screen for TDP1 inhibitors) | chicken DT40 Tdp1-/-;hTDP1 cells + 20 nM CPT, ATP luminescence, 48 h | Potency, µM (series often up to 46.2 µM), without a hit: at the top dose activity change, negative = growth inhibition, most hits filed as inhibitors | hit rate 12% among 420,000 | AID 686979; also: nearly all actives have a fitted effect of over 55% in size
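Cell growth measured by CellTiter-Glo luminescence after a minimum 48 h, 37 C compound exposure with 20 nM CPT in Tdp1-knockout DT40 cells stably expressing hTDP1, seeded 400/well; qHTS titration format.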
RORg inh = blocks mouse ROR gamma transcriptional activity; Drosophila S2 Gal4-RORgamma UAS-luciferase reporter, 20 h; Potency, µM (doses to about 53.6 µM), without a hit: top-dose activity change, negative = inhibition, hits mostly inhibitors; hit rate 5.4% among 310,000; also: nearly all actives have a fitted effect of over 60% in size
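ROR gamma transcriptional activity was tracked as Gal4-UAS luciferase output in stably transfected Drosophila Schneider cells, with compound added 1 hr before 700 uM copper sulfate induction and a 20 hr ambient-temperature incubation.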
Starred values were filed as active, the others as inactive; u = inconclusive; x = no result given; ! = a repeat was not active; [ ] = remark or other dose. Sampled rows, rich in hits. Any-hit rate of the full collection: about 15%. Calls follow the shape of the dose curve; as a rule, active = well fitted curve in the direction sought with a large enough effect; inconclusive = small, poorly fitted or top-dose-only effect, or another doubt; inactive = no such curve, though single readings can be large; an effect the other way counts as inactive or inconclusive. % is scaled to controls: 0 for no effect and ±100 for the full control effect; potency is read from the fitted curve at half-maximal effect.

SMILES | ELG1 repair inh | DT40 TDP1 no CPT | Gal4-VP16 FLuc | 12-LOX inh | DT40 TDP1 CPT | RORg inh
COC(=O)c1ccc(NC(=O)C2=C(c3ccccc3)S(=O)(=O)CCO2)cc1 | x | x | x | -2% | x | x
Cc1cc(C(=O)CN2C(=O)NC(c3ccccc3)(c3ccccc3)C2=O)c(C)n1Cc1ccco1 | 2% | 23µM* | 5% | 21% | u | -4%
O=C(CCCn1cncn1)N[C@H]1CCOC[C@H]1C1CCOCC1 | x | x | x | 3% | x | x
O=C(COc1ccc(Cl)cc1Cl)N/N=C/c1ccc(OC2OC(CO)C(O)C(O)C2O)cc1 (centres undefined) | u | -4% | 4% | 14% | -9% | 11µM*
CCO[C@@H]1OC(C(=O)N2CCCCCCC2)=C[C@H](C2CCCCC2)[C@H]1CCCO | 16% | u | -16% | 5% | 13µM* | -5%
CCOc1ccc(CN(C)C(=O)c2ccc(S(=O)(=O)N(C)c3ccccc3OC)cc2)cc1 | u | 10µM* | x | 11% | u | x
CNC(=O)CCn1ncc2cc(OC3CCc4cccc(-c5c(C)noc5C)c43)ccc21 (centres undefined) | x | x | x | -30%[176 µM] | x | x
COc1ccc(C2Nc3cc(OC)ccc3-n3cccc32)cc1 (centres undefined) | -18% | 23µM* | 2% | u | 23µM* | -43%
Clc1ccccc1C(c1nnnn1Cc1ccco1)N1CCN(Cc2ccco2)CC1 (centres undefined) | -12% | u | 6% | 45µM* | -10% | -4%[10 µM]
Cc1cc(C(C)(C)C)oc1C(=O)N1CCN(C(=O)c2oc(C(C)(C)C)cc2C)CC1 | -1% | 16µM* | 11% | -7% | 18µM* | -15%
CCCC(=O)N(C)c1ccc(/C=C2\C=Cc3ccccc32)cc1 | x | 2.2µM* | x | x | 3.2µM* | x
O=c1ccn(O)cc1[N+](=O)[O-] | x | x | x | -19% | x | x
Cc1ccc2[nH]cc(CCNC(=O)/C=C/c3cccc(F)c3)c2c1 | x | x | x | -15% | x | x
Cc1ccc(CNC(=O)c2cccc(CS(C)=O)c2)cc1 (centres undefined) | x | x | x | 21% | x | x
CC(=O)c1ccc(N2CCN(C(=O)c3cc4ccc5cccnc5c4[nH]3)CC2)cc1 | x | 18µM* | x | -6% | 15µM* | x
Cc1nc(C(=O)NNC(=O)c2ccc(C(F)(F)F)cc2)cs1 | -10% | 21µM* | u | -6% | u | 5µM*
CN1CCN(c2cc(N3CCc4ccccc4C3)c(F)cc2[N+](=O)[O-])CC1 | 1% | 21µM* | -22% | u | 16µM* | -17%
Cc1cc(Cl)ccc1OCCCC(=O)N/N=C/c1cccc([N+](=O)[O-])c1 | -4% | u | -18% | -2% | 15µM* | 11%[10 µM]
O=Cc1ccc2ccc3cccnc3c2n1 | -4% | 3.3µM* | 0% | -6% | 5.2µM* | -42%
N#CC1(NC(=O)CNc2ccc(F)cc2Cl)CCCC1 | x | x | x | 11% | x | x
Oc1ccc(/C=N/n2c(C3CCCCC3)n[nH]c2=S)c(O)c1 | 5% | 3% | -3% | 0% | -34% | -16%
Cc1cc(Br)ccc1OCCCCNC(C)(C)C | -17% | 21µM* | -9% | u | u | -10%
Cc1ccc(C2C(C#N)=C(N)N(N3CCOCC3)C3=C2C(=O)CC(C)(C)C3)cc1 (centres undefined) | x | x | x | -27% | x | x
CC(C)c1ccc2oc3nc(N)c(C(=O)O)cc3c(=O)c2c1 | x | 4% | 4µM*! | -6%[57.4 µM] | -8% | 7.9µM*
CCOc1ccc2ccccc2c1CNCCc1ccc(S(N)(=O)=O)cc1 | -3% | u | 0% | u | -27% | 64%
COc1ccc(Cl)cc1NC(=O)CN(C)CC(=O)Nc1c(C)n(C)n(-c2ccccc2)c1=O | 18µM* | u | x | 34% | u | x
C[C@@H]1CN(C(=O)c2cnn(C)c2)CC[C@@]1(O)C1CCOCC1 | x | x | x | 4% | x | x
